The nature of assay [1]: qHTS assay for identifying genotoxic compounds that show differential cytotoxicity against isogenic chicken DT40 cell lines with known DNA damage response pathways - Rev3 mutant cell line (AID 743014). Also: nearly all actives have a fitted effect of over 55% in size. Also: potency is read from the fitted curve at half-maximal effect. Background: In qHTS, concentration-response curves come from the screen itself.
A short description of assay [2]: qHTS assay for identifying genotoxic compounds that show differential cytotoxicity against isogenic chicken DT40 cell lines with known DNA damage response pathways - Rad54/Ku70 mutant cell line (AID 743015). Also: nearly all actives have a fitted effect of over 60% in size. Also: potency is read from the fitted curve at half-maximal effect.
Assay [3] can be described thus: qHTS assay to identify small molecule antagonists of the androgen receptor (AR) signaling pathway - cell viability counter screen (AID 743033; also: nearly all actives have a fitted effect of over 45% in size).
For assay [4], the target named is Androgen receptor (Homo sapiens) (UniProt P10275). The experiment in a line: qHTS assay to identify small molecule antagonists of the androgen receptor (AR) signaling pathway (AID 743035; active = well fitted inhibition curve with a large enough effect in the signal ratio in the repeat runs, not every such curve was filed as active; the % refers to the signal ratio). The method, boiled down:
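Antagonism is scored as loss of R1881-driven beta-lactamase reporter expression in HEK293 cells carrying the reporter under a UAS element, after 16 h co-treatment at 37C and a 2 h room-temperature FRET substrate read.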

Assay [5] shares this target. Put plainly: qHTS assay to identify small molecule agonists of the androgen receptor (AR) signaling pathway (AID 743036; active = well fitted activation curve with a large enough effect in the signal ratio in the repeat runs, with a control signal flat, not every such curve was filed as active; the % refers to the signal ratio; also: potency is read from the fitted curve at half-maximal effect). The method, boiled down: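 Screening used 2,000 AR-bla HEK293 cells per well, treated 16 h at 37C with test compounds in DMSO alongside positive and DMSO-only controls; beta-lactamase activity was then read by LiveBLAzer B/G FRET fluorescence after 2 h at room temperature.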

The target is the same in assay [6]. Put plainly: qHTS assay to identify small molecule agonists of the androgen receptor (AR) signaling pathway using the MDA cell line (AID 743040; also: nearly all actives have a fitted effect of over 20% in size; also: potency is read from the fitted curve at half-maximal effect). The method, boiled down:
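Cells plated, 5 h at 37C/0% CO2; compound or DMSO pinned; 16 h at 37C; ONE-Glo added; luminescence measured after 30 min at room temperature. Reporter line: MDA-kb2 with MMTV-luciferase responsive to AR and GR.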

A short description of assay [7]: qHTS assay to identify small molecule antagonists of the androgen receptor (AR) signaling pathway using the MDA cell line - cell viability counter screen (AID 743041; also: nearly all actives have a fitted effect of over 45% in size). In a few lines:
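Cells were plated at 3,000 per well and left 5 h. Compounds in DMSO were then pinned in, followed by R1881. After 16 h at 37C, CellTiter-Fluor fluorescence gave viability.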

Assay [8] can be described thus: qHTS assay for identifying genotoxic compounds that show differential cytotoxicity against isogenic chicken DT40 cell lines with known DNA damage response pathways - wild type cell line (AID 743012). Also: nearly all actives have a fitted effect of over 60% in size. Also: potency is read from the fitted curve at half-maximal effect. In a few lines: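 Cells (DT40 wild type, 300/well) are treated with DMSO-dissolved compounds after a ~0.5 h pre-incubation and kept 40 h at 37 C/5% CO2. Viability is then measured by CellTiter-Glo luminescence following 30 min at room temperature.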

Assay [9] concerns the target Androgen receptor (Homo sapiens) (UniProt P10275). The experiment in a line: qHTS assay to identify small molecule antagonists of the androgen receptor (AR) signaling pathway using the MDA cell line (AID 743042; also: nearly all actives have a fitted effect of over 55% in size). In a few lines: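 Antagonist mode: compounds plus R1881 agonist added to MDA-kb2 AR-luc cells, incubated 16 h at 37C. Luciferase reporter luminescence quantified, with multiplexed CellTiter-Fluor readout for cell viability.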

Where “and” joins values, the source holds several entries; their conditions need not be identical. Identical values can stand only once. Records with an inconclusive call do not appear. Where a structure was tested more than once in an assay, its records may differ in their call. Calls of active or inactive are those of the source. Unless noted, calls follow the shape of the dose curve; as a rule, active = well fitted curve in the direction sought with a large enough effect in the repeat runs; inconclusive = weak or mixed curves; inactive = no such curve, though single readings can be large; an effect the other way counts as inactive or inconclusive.

Sequence of Androgen receptor (Homo sapiens) (P10275 whole entry, looked up): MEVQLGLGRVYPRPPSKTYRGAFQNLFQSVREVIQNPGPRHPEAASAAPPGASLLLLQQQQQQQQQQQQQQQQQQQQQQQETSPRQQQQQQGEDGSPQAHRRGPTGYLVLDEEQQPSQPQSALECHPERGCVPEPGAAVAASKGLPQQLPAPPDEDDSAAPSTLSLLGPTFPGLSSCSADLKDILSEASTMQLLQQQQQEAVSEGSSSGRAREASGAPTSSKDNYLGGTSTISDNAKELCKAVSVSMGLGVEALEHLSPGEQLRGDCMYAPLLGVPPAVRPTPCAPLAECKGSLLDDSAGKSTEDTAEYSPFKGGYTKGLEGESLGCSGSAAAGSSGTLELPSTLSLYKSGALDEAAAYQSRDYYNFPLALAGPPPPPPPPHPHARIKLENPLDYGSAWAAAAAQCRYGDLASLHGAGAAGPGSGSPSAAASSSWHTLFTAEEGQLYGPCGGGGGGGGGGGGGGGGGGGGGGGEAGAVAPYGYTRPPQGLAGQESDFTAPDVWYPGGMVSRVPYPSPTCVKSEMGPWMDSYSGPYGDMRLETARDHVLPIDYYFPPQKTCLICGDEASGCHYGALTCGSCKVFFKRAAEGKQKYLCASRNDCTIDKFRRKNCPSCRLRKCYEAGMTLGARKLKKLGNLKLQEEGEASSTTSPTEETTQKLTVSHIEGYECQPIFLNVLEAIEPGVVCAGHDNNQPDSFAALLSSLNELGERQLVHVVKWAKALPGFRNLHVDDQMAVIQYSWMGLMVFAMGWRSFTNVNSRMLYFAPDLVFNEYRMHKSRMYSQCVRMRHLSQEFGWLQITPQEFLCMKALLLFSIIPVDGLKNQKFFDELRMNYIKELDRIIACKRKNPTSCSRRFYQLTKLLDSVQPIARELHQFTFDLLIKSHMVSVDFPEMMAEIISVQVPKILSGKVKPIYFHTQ

For `CC1=C(C)S(=O)(=O)CCS1(=O)=O`, the Potency was 68.6 µM (active) in assay [1]; 60 µM (active) and 61.1 µM (active) in assay [2]. Besides, the Potency result in assay [3], in assay [5], in assay [6] and in assay [7] was “inactive” throughout. Further, the compound was classed as inactive in assay [4].

With `N[C@@H](Cc1cc(I)c(Oc2cc(I)c(O)c(I)c2)c(I)c1)C(=O)O`, the Potency entry in assay [8], in assay [1], in assay [2], in assay [3] and in assay [7] was “inactive” in each case.

With `CCCCOC(=O)COc1ccc(Cl)cc1Cl`, the Potency entry in assay [8], in assay [1], in assay [2], in assay [3] and in assay [7] was “inactive” each time.

For the compound `CCCCCOC(C)=O`, the Potency result in [8], in assay [2], in [3] and in [7] was “inactive” in each case. Besides, the Potency result in assay [1] is “inactive and 68.6 µM (active)”.

Take `C[C@H]1C[C@@H]2[C@H]([C@@H](O)C[C@@]3(C)[C@H]2CC[C@]3(O)C(=O)CO)[C@@]2(C)C=CC(=O)C=C12`: the Potency entry in assay [8], in [1], in assay [2], in assay [3] and in assay [7] was “inactive” throughout. The Potency in assay [5] was 32.3 nM (active) and 49 nM (active); in assay [6] it was 50.7 nM (active) and 38.6 nM (active). For the same compound, the result in assay [9] was inactive.

With `Cc1cccc(O)c1`, the Potency result in assay [8], in assay [1], in assay [2], in assay [3] and in [7] was “inactive” throughout.

`O=C(O)c1ccc(C(=O)O)cc1`: the Potency result in assay [8], in assay [1], in assay [2], in assay [3] and in assay [7] was “inactive” throughout.

For the compound `OC[C@H]1O[C@@](CO)(O[C@H]2O[C@H](CO)[C@@H](O)[C@H](O)[C@H]2O)[C@@H](O)[C@@H]1O`, the Potency result in assay [8], in assay [1], in assay [2], in [3] and in [7] was “inactive” throughout.

As to `CSCCC=O`, the Potency entry in assay [8], in [2], in assay [3] and in assay [7] was “inactive” in each case.

Turning to `CC(=O)Nc1cccc(O)c1`, the Potency result in [8], in [1], in assay [2], in [3] and in assay [7] was “inactive” each time.

With `ON=C1CCCCC1`, the Potency result in assay [8], in assay [1], in assay [2], in assay [3] and in assay [7] was “inactive” each time.

Turning to `CC(C)CC(=O)CC(C)C`, the Potency entry in [8], in assay [1], in assay [2], in assay [3] and in assay [7] was “inactive” each time.

For `CCCCN(CCCC)CCCC`, the Potency result in [8], in [1], in [2], in assay [3] and in assay [7] was “inactive” throughout.

As for `OCC(CO)(CBr)CBr`, the Potency entry in [8], in [1], in assay [2], in assay [3] and in [7] was “inactive” throughout.

As for `CCCCCCCC(=O)OC`, the Potency result in assay [8], in assay [1], in assay [2], in assay [3] and in assay [7] was “inactive” throughout.

Take `O=S1(=O)CC=CC1`: the Potency result in [8], in assay [1], in [2], in [3] and in assay [7] was “inactive” in each case.

As to `C#C[C@]1(O)CC[C@H]2[C@@H]3CCC4=CC(=O)CC[C@@H]4[C@H]3CC[C@@]21C`, the Potency entry in assay [8] is “inactive and 30.6 µM (active)”; in [1], “inactive and 27.3 µM (active)”; in assay [2] it was 27.3 µM (active). Moreover, the Potency result in assay [3] and in [7] was “inactive” in each case.

With `CCCCCC/C(C=O)=C\c1ccccc1`, the Potency entry in assay [8], in assay [1], in assay [2], in assay [3] and in assay [7] was “inactive” each time.

In the case of `CCCCC(CC)COC(=O)CCCCC(=O)OCC(CC)CCCC` (configuration not stated), the Potency result in [3] and in [7] was “inactive” throughout.

On to `CCCCCCCCC/C=C/CC1CC(=O)OC1=O` (configuration not stated), for which the Potency result in assay [8], in [2], in assay [3] and in [7] was “inactive” in each case. The Potency in assay [1] was 48.6 µM (active).

For the compound `c1ccc2c(c1)ccc1ccccc12`, the Potency in [1] was 68.6 µM (active); in assay [2], 30.6 µM (active). Also, the compound was classed as inactive in [4] and in assay [9]. In addition, the Potency entry in assay [5], in assay [6] and in assay [7] was “inactive” throughout.

On to `O=C(O)c1cc(C(=O)O)cc(S(=O)(=O)O)c1`, for which the Potency entry in assay [8], in assay [1], in [2], in assay [3] and in assay [7] was “inactive” in each case.

On to `Cc1ccc(S(N)(=O)=O)cc1`, for which the Potency result in assay [8], in assay [1], in [2], in assay [3] and in assay [7] was “inactive” throughout.

For the compound `O=c1[nH]nnc2ccccc12`, the Potency result in assay [8], in assay [1], in assay [2], in [3] and in assay [7] was “inactive” each time.

As for `CCCCC(CC)COC(=O)CS` (configuration not stated), the Potency entry in assay [8], in [1], in [3] and in [7] was “inactive” in each case. Further, the Potency entry in [2] was “inactive and 61.1 µM (active)”.

On to `COS(C)(=O)=O`, for which the Potency result in assay [8], in assay [1], in assay [2], in [3] and in [7] was “inactive” throughout.

Turning to `O=C(Oc1ccccc1)c1ccccc1`, the Potency entry in assay [8], in [1], in [2], in assay [3] and in assay [7] was “inactive” each time.

As to `CC(C)(C)[C@@H](O)[C@@H](Cc1ccc(Cl)cc1)n1cncn1`, the Potency result is “inactive and 48.5 µM (active)” in assay [8]; 30.6 µM (active) in [1]; 61.1 µM (active) in assay [2]. Also, the Potency result in assay [3] and in assay [7] was “inactive” each time.

As for `C=C(C)C(=O)O[C@H]1C[C@@H]2CC[C@@]1(C)C2(C)C`, the Potency result in [8], in [1], in assay [2], in [3] and in assay [7] was “inactive” in each case.

In the case of `CC(=O)c1ccccc1`, the Potency result in assay [8], in assay [1], in assay [2], in assay [3] and in assay [7] was “inactive” in each case.

For `Fc1ccc(Br)cc1`, the Potency result in assay [8], in [1], in assay [2], in [3] and in [7] was “inactive” in each case.

Consider `O=C(CC(C(=O)OC1CCCCC1)S(=O)(=O)O)OC1CCCCC1` (configuration not stated), for which the Potency result is “inactive and 17 µM (active)” in assay [8]; “inactive and 17 µM (active)” in assay [1]; “inactive and 12 µM (active)” in assay [2]. In addition, the Potency result in assay [3] and in assay [7] was “inactive” in each case.

With `O=c1[nH]c(=O)n([C@H]2CCCO2)cc1F`, the Potency result in assay [8], in assay [1], in assay [2], in assay [3] and in assay [7] was “inactive” throughout.

In the case of `C=C(C)C(=O)Nc1ccc(Cl)c(Cl)c1`, the Potency result in [8], in assay [1], in assay [2] and in [7] was “inactive” throughout.

These data come from PubChem BioAssay (Tox21).
